Several values for one entry are separate records, joined by “and”; a condition that tells them apart may be missing. Identical values can stand only once. Inconclusive results are not listed. The source holds several records for some structures; these can differ, active in one and inactive in another. Activity calls are given as the source filed them. Calls come from the whole dose curve; as a rule, active = well fitted curve in the direction sought with a large enough effect in the repeat runs; inconclusive = weak or mixed curves; inactive = no such curve, though single readings can be large; an effect the other way counts as inactive or inconclusive.
biological target: Cytochrome P450 2D6 (Homo sapiens) (UniProt P10635); assay: Cytochrome P450 family 2 subfamily D member 6 (CYP2D6) small molecule antagonists: luciferase biochemical (cell-free) qHTS assay (AID 1645840); details: P450-Glo CYP2D6 enzyme, luciferin luminescence, 1 h; series mostly up to 57.4 µM; activity change, negative = inhibition: at the top concentration
Method in brief: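 P450-Glo CYP2D6 system: proluciferin substrate converted by enzyme to luciferin, read by luminescence proportional to activity. Enzyme-substrate mix with compound 10 min at room temperature, then NADPH regeneration 1 h before detection reagent.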
% is set by controls: 0 for no effect and ±100 for the full control effect; potency is the fitted concentration of half-maximal effect.
Note: nearly all actives have a fitted effect of over 55% in size.

Chain of Cytochrome P450 2D6 (Homo sapiens) (P10635 whole entry, looked up): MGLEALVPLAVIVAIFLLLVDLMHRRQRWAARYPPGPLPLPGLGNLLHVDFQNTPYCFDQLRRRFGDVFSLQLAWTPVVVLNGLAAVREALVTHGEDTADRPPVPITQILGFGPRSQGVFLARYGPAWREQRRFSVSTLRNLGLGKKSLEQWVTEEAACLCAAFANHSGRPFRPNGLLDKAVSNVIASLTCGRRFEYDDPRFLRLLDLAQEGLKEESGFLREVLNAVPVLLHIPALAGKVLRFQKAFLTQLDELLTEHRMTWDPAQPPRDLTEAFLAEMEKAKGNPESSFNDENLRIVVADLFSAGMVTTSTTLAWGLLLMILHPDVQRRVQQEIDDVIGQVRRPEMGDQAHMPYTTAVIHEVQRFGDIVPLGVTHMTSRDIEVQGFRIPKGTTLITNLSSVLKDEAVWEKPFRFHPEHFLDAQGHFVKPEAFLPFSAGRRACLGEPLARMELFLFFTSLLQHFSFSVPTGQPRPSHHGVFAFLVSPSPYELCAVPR

**Q.** With `CCOC(=O)c1ncn2c1CN(C)C(=O)c1cc(F)ccc1-2` as the compound, how does the Potency read?
**A.** inactive

**Q.** `Cc1cn([C@H]2C=C[C@@H](CO)O2)c(=O)[nH]c1=O` was tested. Which “activity change, negative = inhibition” value did it give?
**A.** 2.26% (inactive)

**Q.** How did the “activity change, negative = inhibition” value turn out when `CC(C)Cc1ccc(C(C)C(=O)O)cc1` (centres undefined) was run?
**A.** 2.98% (inactive)

**Q.** With `CC(C)(C)C(=O)Oc1ccc(S(=O)(=O)Nc2ccccc2C(=O)NCC(=O)O)cc1` as the compound, how does the “activity change, negative = inhibition” value read?
**A.** 16.9% (inactive)

**Q.** With `O=C1N(c2ccccc2)c2ccccc2C1(Cc1ccncc1)Cc1ccncc1` as the compound, how does the “activity change, negative = inhibition” value read?
**A.** -15.1% (inactive)

**Q.** How did the “activity change, negative = inhibition” value turn out when `Clc1ccc(C(c2ccccc2Cl)C(Cl)Cl)cc1` (centres undefined) was run?
**A.** -20.8% (inactive)

**Q.** For `COC(=O)Nc1nc2ccc(C(=O)c3cccs3)cc2[nH]1`, which “activity change, negative = inhibition” value is on record?
**A.** 1.28% (inactive)

**Q.** `CCC1(C)CC(=O)NC1=O` (centres undefined) was tested. Which “activity change, negative = inhibition” value did it give?
**A.** -9.78% (inactive)

**Q.** With `Clc1ccc2nsnc2c1NC1=NCCN1` as the compound, how does the Potency read?
**A.** 17.4 µM (active)

**Q.** Which Potency does the source give for `CC(C)(Oc1ccc(C2CC2(Cl)Cl)cc1)C(=O)O` (centres undefined) here?
**A.** inactive

**Q.** How did the “activity change, negative = inhibition” value turn out when `CC[N+](CC)(CC)CCOc1cccc(OCC[N+](CC)(CC)CC)c1OCC[N+](CC)(CC)CC` was run?
**A.** -2.6% (inactive)

**Q.** How did the “activity change, negative = inhibition” value turn out when `COc1ccc2[nH]cc(CCNC(C)=O)c2c1` was run?
**A.** -15.1% (inactive)

**Q.** `CN1C(C(=O)Nc2ccccn2)=C(O)c2ccccc2S1(=O)=O` was tested. Which Potency did it give?
**A.** inactive

**Q.** With `COc1ccc(C2CNC(=O)C2)cc1OC1CCCC1` (centres undefined) as the compound, how does the “activity change, negative = inhibition” value read?
**A.** -11.6% (inactive)

**Q.** How did the “activity change, negative = inhibition” value turn out when `CC(C)NCC(O)COc1ccc(CCOCC2CC2)cc1` (centres undefined) was run?
**A.** -18.8% (inactive)

**Q.** For `CC[C@@]1(O)C(=O)OCc2c1cc1n(c2=O)Cc2cc3c(CN(C)C)c(O)ccc3nc2-1`, which “activity change, negative = inhibition” value is on record?
**A.** 4.64% (inactive)

**Q.** `Cc1cc(C(C)(C)C)c(O)c(C)c1CC1=NCCN1` was tested. Which Potency did it give?
**A.** 1.95 µM (active)

**Q.** With `C[C@H]1c2cccc(O)c2C(O)=C2C(=O)[C@]3(O)C(O)=C(C(N)=O)C(=O)[C@@H](N(C)C)[C@@H]3[C@@H](O)[C@@H]21` as the compound, how does the “activity change, negative = inhibition” value read?
**A.** -23.2% (inactive)

**Q.** With `Cc1cc(C(C)(C)C)cc(C)c1CC1=NCCN1` as the compound, how does the Potency read?
**A.** 4.36 µM (active)

**Q.** `NS(=O)(=O)c1cc2c(cc1Cl)NCNS2(=O)=O` was tested. Which “activity change, negative = inhibition” value did it give?
**A.** 3.54% (inactive)

**Q.** Which “activity change, negative = inhibition” value does the source give for `CCC1(c2ccccc2)C(=O)NCNC1=O` here?
**A.** 1.1% (inactive)

**Q.** How did the “activity change, negative = inhibition” value turn out when `NCCCCCC(=O)O` was run?
**A.** 2.22% (inactive)

**Q.** For `O=c1[nH]cc(F)c(=O)[nH]1`, which “activity change, negative = inhibition” value is on record?
**A.** 8.87% (inactive)

**Q.** How did the “activity change, negative = inhibition” value turn out when `Cn1c(=O)c2[nH]cnc2n(C)c1=O` was run?
**A.** 1.63% (inactive)

**Q.** With `Nc1ccn([C@H]2CC[C@@H](CO)O2)c(=O)n1` as the compound, how does the “activity change, negative = inhibition” value read?
**A.** 16.1% (inactive)

**Q.** For `N[C@@H](Cc1c[nH]c2ccc(O)cc12)C(=O)O`, which Potency is on record?
**A.** 19.5 µM (active)

**Q.** With `NC(=O)OCC(COC(N)=O)c1ccccc1` as the compound, how does the “activity change, negative = inhibition” value read?
**A.** -0.946% (inactive)

**Q.** With `COc1cc2c(c(OC)c1OC)-c1ccc(OC)c(=O)cc1[C@@H](NC(C)=O)CC2` as the compound, how does the “activity change, negative = inhibition” value read?
**A.** -4.45% (inactive)

biological target: Cytochrome P450 2C9 (Homo sapiens) (UniProt P11712); assay: Cytochrome P450 family 2 subfamily C member 9 (CYP2C9) small molecule antagonists: luciferase biochemical (cell-free) qHTS assay (AID 1645842); details: P450-Glo CYP2C9 enzyme assay, luciferin luminescence; series mostly up to 57.4 µM; activity change, negative = inhibition: at the top concentration
Method in brief: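 P450-Glo CYP2C9 system: proluciferin substrate with enzyme in mix containing 0.4% BSA, 10 min at room temperature, then NADPH regeneration solution added and incubated 1 h at 37C. Detection reagent stopped reaction; luminescence read after 20 min as RLU.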

Chain of Cytochrome P450 2C9 (Homo sapiens) (P11712 whole entry, looked up): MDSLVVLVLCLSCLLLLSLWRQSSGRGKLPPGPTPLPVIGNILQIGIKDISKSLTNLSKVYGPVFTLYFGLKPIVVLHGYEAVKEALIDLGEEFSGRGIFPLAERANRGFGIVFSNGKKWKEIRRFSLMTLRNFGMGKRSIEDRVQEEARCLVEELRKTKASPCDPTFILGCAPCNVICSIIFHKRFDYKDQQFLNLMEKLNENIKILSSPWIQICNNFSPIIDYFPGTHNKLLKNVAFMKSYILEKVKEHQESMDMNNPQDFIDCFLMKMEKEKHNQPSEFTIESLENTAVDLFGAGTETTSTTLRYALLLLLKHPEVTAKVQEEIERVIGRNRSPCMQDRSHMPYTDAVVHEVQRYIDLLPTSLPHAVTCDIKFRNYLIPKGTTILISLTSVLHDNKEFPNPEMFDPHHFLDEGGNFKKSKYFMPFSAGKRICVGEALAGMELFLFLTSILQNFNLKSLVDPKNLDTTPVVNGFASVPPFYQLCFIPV

**Q.** `CCOC(=O)c1ncn2c1CN(C)C(=O)c1cc(F)ccc1-2` was tested. Which Potency did it give?
**A.** inactive and 13.5 µM (active)

**Q.** How did the “activity change, negative = inhibition” value turn out when `Cc1cn([C@H]2C=C[C@@H](CO)O2)c(=O)[nH]c1=O` was run?
**A.** 13.1% (inactive)

**Q.** For `CC(C)Cc1ccc(C(C)C(=O)O)cc1` (centres undefined), which “activity change, negative = inhibition” value is on record?
**A.** -16.3% (inactive)

**Q.** `O=C1N(c2ccccc2)c2ccccc2C1(Cc1ccncc1)Cc1ccncc1` was tested. Which Potency did it give?
**A.** 2.19 µM (active)

**Q.** How did the Potency turn out when `Clc1ccc(C(c2ccccc2Cl)C(Cl)Cl)cc1` (centres undefined) was run?
**A.** 12.3 µM (active)

**Q.** How did the “activity change, negative = inhibition” value turn out when `COC(=O)Nc1nc2ccc(C(=O)c3cccs3)cc2[nH]1` was run?
**A.** 52.9% (inactive)

**Q.** For `CCC1(C)CC(=O)NC1=O` (centres undefined), which “activity change, negative = inhibition” value is on record?
**A.** 0.91% (inactive)

**Q.** `Nc1nnc(-c2cccc(Cl)c2Cl)c(N)n1` was tested. Which “activity change, negative = inhibition” value did it give?
**A.** 7.48% (inactive)

**Q.** For `Clc1ccc2nsnc2c1NC1=NCCN1`, which “activity change, negative = inhibition” value is on record?
**A.** 15.4% (inactive)

**Q.** How did the “activity change, negative = inhibition” value turn out when `CC[N+](CC)(CC)CCOc1cccc(OCC[N+](CC)(CC)CC)c1OCC[N+](CC)(CC)CC` was run?
**A.** 3.76% (inactive)

**Q.** Which “activity change, negative = inhibition” value does the source give for `COc1ccc2[nH]cc(CCNC(C)=O)c2c1` here?
**A.** -24.7% (inactive)

**Q.** How did the Potency turn out when `CN1C(C(=O)Nc2ccccn2)=C(O)c2ccccc2S1(=O)=O` was run?
**A.** 15.5 µM (active) and 10.7 µM (active)

**Q.** `CCN1CCCC1CNC(=O)c1cc(S(=O)(=O)CC)c(N)cc1OC` (centres undefined) was tested. Which “activity change, negative = inhibition” value did it give?
**A.** -26.5% (inactive)

**Q.** For `COc1ccc(C2CNC(=O)C2)cc1OC1CCCC1` (centres undefined), which “activity change, negative = inhibition” value is on record?
**A.** 6.94% (inactive)

**Q.** `CC(C)NCC(O)COc1ccc(CCOCC2CC2)cc1` (centres undefined) was tested. Which Potency did it give?
**A.** inactive

**Q.** Which “activity change, negative = inhibition” value does the source give for `CC[C@@]1(O)C(=O)OCc2c1cc1n(c2=O)Cc2cc3c(CN(C)C)c(O)ccc3nc2-1` here?
**A.** -2.6% (inactive)

**Q.** With `Cc1cc(C(C)(C)C)c(O)c(C)c1CC1=NCCN1` as the compound, how does the “activity change, negative = inhibition” value read?
**A.** 8.55% (inactive)

**Q.** `C[C@H]1c2cccc(O)c2C(O)=C2C(=O)[C@]3(O)C(O)=C(C(N)=O)C(=O)[C@@H](N(C)C)[C@@H]3[C@@H](O)[C@@H]21` was tested. Which “activity change, negative = inhibition” value did it give?
**A.** -27.5% (inactive)

**Q.** How did the “activity change, negative = inhibition” value turn out when `Cc1cc(C(C)(C)C)cc(C)c1CC1=NCCN1` was run?
**A.** 6.03% (inactive)

**Q.** With `NS(=O)(=O)c1cc2c(cc1Cl)NCNS2(=O)=O` as the compound, how does the “activity change, negative = inhibition” value read?
**A.** 113% (inactive)

**Q.** Which “activity change, negative = inhibition” value does the source give for `CCC1(c2ccccc2)C(=O)NCNC1=O` here?
**A.** 8.85% (inactive)

**Q.** For `C[C@](N)(Cc1ccc(O)c(O)c1)C(=O)O`, which “activity change, negative = inhibition” value is on record?
**A.** 2.48% (inactive)

**Q.** `NCCCCCC(=O)O` was tested. Which “activity change, negative = inhibition” value did it give?
**A.** 11.9% (inactive)

**Q.** With `O=c1[nH]cc(F)c(=O)[nH]1` as the compound, how does the “activity change, negative = inhibition” value read?
**A.** 1.1% (inactive)

**Q.** Which “activity change, negative = inhibition” value does the source give for `Nc1ccn([C@H]2CC[C@@H](CO)O2)c(=O)n1` here?
**A.** 9.29% (inactive)

**Q.** How did the Potency turn out when `N[C@@H](Cc1c[nH]c2ccc(O)cc12)C(=O)O` was run?
**A.** 15.5 µM (active)

**Q.** With `CCc1cccc2c3c([nH]c12)C(CC)(CC(=O)O)OCC3` (centres undefined) as the compound, how does the Potency read?
**A.** 18.2 µM (active)

**Q.** For `NC(=O)OCC(COC(N)=O)c1ccccc1`, which “activity change, negative = inhibition” value is on record?
**A.** 7.72% (inactive)

**Q.** `CN1CCN2c3ccccc3Cc3ccccc3C2C1` (centres undefined) was tested. Which “activity change, negative = inhibition” value did it give?
**A.** -19.5% (inactive)

**Q.** `COc1cc2c(c(OC)c1OC)-c1ccc(OC)c(=O)cc1[C@@H](NC(C)=O)CC2` was tested. Which “activity change, negative = inhibition” value did it give?
**A.** -0.292% (inactive)

**Q.** Which “activity change, negative = inhibition” value does the source give for `O=C(C1CCCCC1)N1CC(=O)N2CCc3ccccc3C2C1` (centres undefined) here?
**A.** 0.559% (inactive)

From PubChem BioAssay (NCATS)
